Experiment in all cases: qHTS profiling for inhibitors of Plasmodium falciparum proliferation (AID 504749); also: nearly all actives have a fitted effect of over 60% in size
Common to all, as to details: P. falciparum in erythrocytes, SYBR Green DNA, 72 h; series mostly up to 28.7 µM
Background: qHTS replaces the single test concentration by a dilution series.

For one experiment, the system named is CP266. An outline of the steps:
(§1)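 SYBR Green fluorescence (ex 485 nm, em 535 nm) reports parasite DNA after 72 h compound exposure of infected red cells at 0.3% parasitemia, 2.5% hematocrit; signal normalized to 0.29 uM artemisinin and vehicle wells.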

The next experiment concerns CP268. An outline of the steps: as §1
The subject of a further experiment is CP269. An outline of the steps:
as §1

The test system of another experiment is CP286. In outline:
as §1

The next experiment concerns CP291. An outline of the steps: as §1
The next experiment concerns CP297. An outline of the steps:
as §1

The subject of the next experiment is CP305. In outline:
as §1

The test system of a further experiment is CP315. An outline of the steps: as §1
For a further experiment, the system named is CP325. An outline of the steps:
as §1

For another experiment, the system named is CP329. An outline of the steps: as §1

Results filed as inconclusive are left out. The source made the active and inactive calls. Calls follow the shape of the dose curve; as a rule, active = well fitted inhibition curve with a large enough effect; inconclusive = small, poorly fitted or top-dose-only effect; inactive = flat fitted curve, though single readings scatter.
Potency is read from the fitted curve at half-maximal effect.

With `O=C1c2ccccc2CN2C(=O)c3ccccc3CN12`, the Potency result in the experiment on CP266, in the experiment with CP268, with CP269, in the experiment on CP286, in the experiment with CP291 and in the experiment with CP297 was “inactive” in each case. Besides, the Potency result in the experiment with CP305, in the experiment with CP315, with CP325 and in the experiment with CP329 was “inactive” throughout.

In the case of `CC(C)(C)c1ccc2c(S(=O)(=O)O)c(C(C)(C)C)ccc2c1`, the Potency entry in the experiment with CP266, with CP268, in the experiment with CP269, in the experiment with CP286, in the experiment on CP291 and in the experiment on CP297 was “inactive” each time. Further, the Potency entry in the experiment with CP305, with CP315, in the experiment on CP325 and in the experiment on CP329 was “inactive” in each case.

As for `CCOC(=O)C1=C(COCCN)NC(C)=C(C(=O)OC)C1c1ccccc1Cl` (stereo not given), the Potency result in the experiment on CP266, in the experiment on CP268, in the experiment with CP269, with CP286, with CP291 and with CP297 was “inactive” throughout. Further, the Potency entry in the experiment with CP305, in the experiment on CP315, in the experiment on CP325 and in the experiment on CP329 was “inactive” in each case.

In the case of `CC(C)(CO)[C@@H](O)C(=O)NCCC(=O)NCCSSCCNC(=O)CCNC(=O)[C@H](O)C(C)(C)CO`, the Potency result in the experiment with CP266, in the experiment on CP268, with CP269, in the experiment with CP286, in the experiment with CP291 and with CP297 was “inactive” each time. Also, the Potency result with CP305, in the experiment with CP315, with CP325 and with CP329 was “inactive” in each case.

With `C[C@]12CC[C@@H]3c4ccc(OC(=O)c5ccccc5)cc4CC[C@H]3[C@@H]1CC[C@@H]2O`, the Potency entry in the experiment on CP266, in the experiment on CP268, in the experiment with CP269, with CP291, in the experiment on CP297 and in the experiment on CP305 was “inactive” in each case. The Potency result in the experiment on CP315, in the experiment with CP325 and in the experiment on CP329 was “inactive” throughout. Also, the Potency in the experiment with CP286 is 12.6 µM (active).

`Cc1cccc(Nc2ncccc2C(=O)O)c1C`: the Potency result with CP266, in the experiment on CP268, in the experiment with CP269, with CP286, in the experiment on CP291 and with CP297 was “inactive” each time. In addition, the Potency entry in the experiment with CP305, in the experiment with CP315, in the experiment on CP325 and in the experiment on CP329 was “inactive” each time.

`CCCCCCCCCCCCCCCCCC(=O)OCC(C)O` (stereo not given): the Potency result with CP266, with CP268, in the experiment with CP269, in the experiment on CP286, in the experiment with CP291 and in the experiment with CP297 was “inactive” throughout. In addition, the Potency entry with CP305, in the experiment on CP315, with CP325 and in the experiment with CP329 was “inactive” each time.

On to `Nc1ccc(N=Nc2ccccc2)c(N)n1`, for which the Potency entry in the experiment with CP266, in the experiment with CP268, in the experiment on CP269, with CP286, with CP291 and in the experiment on CP297 was “inactive” each time. Also, the Potency result with CP305, with CP315, in the experiment with CP325 and with CP329 was “inactive” in each case.

As to `C=CCCCCCCCCC(=O)OC`, the Potency entry with CP266, in the experiment on CP268, in the experiment on CP269, with CP286, in the experiment with CP291 and in the experiment on CP297 was “inactive” in each case. The Potency result in the experiment on CP305, with CP315, with CP325 and in the experiment with CP329 was “inactive” throughout.

Take `CCOc1ccc(S(=O)(=O)O)c2cccnc12`: the Potency entry with CP266, with CP268, in the experiment with CP269, in the experiment with CP286, in the experiment on CP291 and in the experiment on CP297 was “inactive” throughout. Also, the Potency result in the experiment with CP305, in the experiment on CP315, with CP325 and in the experiment with CP329 was “inactive” each time.

With `COc1ccccc1N1CCN(CCCC(=O)c2ccc(F)cc2)CC1`, the Potency entry in the experiment with CP266, with CP268, with CP269, in the experiment on CP286, with CP291 and in the experiment on CP297 was “inactive” each time. In addition, the Potency result in the experiment on CP305, in the experiment on CP315, with CP325 and in the experiment on CP329 was “inactive” in each case.

As for `O=C(O)CCC(=O)c1ccc(-c2ccccc2)cc1`, the Potency result with CP266, in the experiment on CP268, with CP269, in the experiment on CP286, in the experiment with CP291 and in the experiment with CP297 was “inactive” each time. Moreover, the Potency result with CP305, in the experiment on CP315, in the experiment on CP325 and in the experiment with CP329 was “inactive” each time.

Consider `COc1ccc(-c2noc(CC(=O)O)c2-c2ccc(OC)cc2)cc1`, for which the Potency result in the experiment on CP266, in the experiment on CP268, with CP269, in the experiment on CP286, in the experiment on CP291 and in the experiment on CP297 was “inactive” throughout. Also, the Potency result with CP305, in the experiment on CP315, in the experiment on CP325 and in the experiment on CP329 was “inactive” in each case.

Consider `CCCCC`, for which the Potency result in the experiment on CP266, with CP268, with CP269, in the experiment on CP286, with CP291 and with CP297 was “inactive” throughout. Moreover, the Potency entry with CP305, with CP315, with CP325 and with CP329 was “inactive” each time.

For the compound `CC(=O)Oc1cccc2c1C(=O)c1c(OC(C)=O)cc(C(=O)O)cc1C2=O`, the Potency entry in the experiment on CP266, in the experiment with CP268, in the experiment with CP269, in the experiment with CP286, in the experiment with CP291 and with CP297 was “inactive” in each case. The Potency entry in the experiment with CP305, with CP315, in the experiment with CP325 and in the experiment with CP329 was “inactive” throughout.

With `C[C@H](N)C(=O)N[C@@H](C)P(=O)(O)O`, the Potency result with CP266, in the experiment with CP268, with CP269, with CP286, in the experiment with CP291 and in the experiment with CP297 was “inactive” in each case. Also, the Potency result with CP305, in the experiment on CP315, in the experiment with CP325 and in the experiment with CP329 was “inactive” each time.

In the case of `CCCCCCCCCC(=O)NO`, the Potency result with CP266, in the experiment with CP268, in the experiment on CP269, in the experiment on CP286, in the experiment with CP291 and in the experiment on CP297 was “inactive” each time. The Potency result in the experiment with CP305, in the experiment on CP315, in the experiment with CP325 and with CP329 was “inactive” each time.

Turning to `O=c1[nH]c(=O)n([C@H]2C[C@H](O)[C@@H](CO)O2)cc1/C=C/Br`, the Potency entry with CP266, with CP268, in the experiment on CP269, in the experiment on CP286, in the experiment with CP291 and in the experiment on CP297 was “inactive” in each case. Moreover, the Potency result in the experiment on CP305, in the experiment on CP315, in the experiment with CP325 and with CP329 was “inactive” throughout.

`NCC(O)CC(=O)O` (stereo not given): the Potency result with CP266, in the experiment on CP268, with CP269, in the experiment on CP286, in the experiment on CP291 and in the experiment on CP297 was “inactive” each time. For the same compound, the Potency entry in the experiment with CP305, with CP315, in the experiment with CP325 and with CP329 was “inactive” throughout.

As for `c1ccc2ccccc2c1`, the Potency result in the experiment on CP266, in the experiment on CP268, with CP269, in the experiment on CP286, with CP291 and in the experiment on CP297 was “inactive” in each case. In addition, the Potency entry in the experiment on CP305, in the experiment on CP315, in the experiment with CP325 and in the experiment with CP329 was “inactive” in each case.

Regarding `CC(=O)[C@H]1CC[C@H]2[C@@H]3C=CC4=CC(=O)CC[C@@]4(C)[C@H]3CC[C@]12C`, the Potency entry in the experiment on CP266, in the experiment on CP268, in the experiment with CP269, in the experiment on CP286, with CP291 and with CP297 was “inactive” in each case. Also, the Potency entry in the experiment on CP305, in the experiment with CP315, in the experiment on CP325 and with CP329 was “inactive” each time.

For the origin of these results see PubChem BioAssay (NCATS).
